# This is a sample that favours compounds with a hit; in the whole collection about 1.9% have one here.
# PLCb3 inh – inhibitors of human phospholipase C beta3; Q01970; Purified PLC-beta3, fluorogenic substrate, fluorescence; inhibition, % at 12.2 µM; 370,000 compounds, 0.18% hits; AID 720704; in the data active = inhibition above about 11%;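 note: 0% = median of compound wells on plate and 100% = full blocker control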
# MsrA act – activators of bovine methionine sulfoxide reductase A; purified bovine MsrA, absorbance read-out; activation, % at 10.6 µM; 360,000 compounds, 0.3% hits; AID 602163; in the data active = activation above about 7.5%;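 note: 0% = vehicle and 100% = reference activator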
# PLC-gamma1 inh – blocks human PLC-gamma1 enzyme activity; purified PLC-gamma1, fluorogenic substrate, fluorescence; P19174; 370,000 compounds, 0.84% hits; inhibition, % at 12.2 µM
# MsrA inh – inhibits bovine methionine sulfoxide reductase A | purified bovine MsrA, absorbance read-out | inhibition, % at 15.5 µM | 360,000 compounds, 0.75% hits; in the data active = inhibition above about 4.5%;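 note: 0% = vehicle wells with enzyme and 100% = reference inhibitor wells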
# PLCg1 ctr – inhibits human PLC-gamma1 in PLC-beta3 counter-screen | shares compounds with PLC-gamma1 inh | purified PLC-gamma1, fluorogenic substrate, fluorescence | inhibition, % at 12.3 µM | 3,300 compounds, 3.1% hits | AID 743258
# PLCbeta3 conf – confirmation of human PLC-beta3 inhibitors. shares compounds with PLC-gamma1 inh. purified PLC-beta3, fluorogenic substrate fluorescence. inhibition, % at 12.3 µM. 3,300 compounds, 1% hits; in the data active = inhibition above about 11%
# Numbers without * were called inactive; / = no result shown. Cut-off read from the data, not from the text of the source, unless noted: active = inhibition above about 9.5%; inactive = the rest.
SMILES,PLCb3 inh,MsrA act,PLC-gamma1 inh,MsrA inh,PLCg1 ctr,PLCbeta3 conf
O=C(COC(=O)Cc1c(Cl)cccc1Cl)NCc1ccccc1,5,-1,-1,0,/,/
O=C(/C=C/c1cccs1)Nc1ccc([N+](=O)[O-])cc1,5,-3,12*,2,5,6
CCOc1ccc(N2CC(C(=O)Nc3nnc(Cc4ccc(OC)cc4)s3)CC2=O)cc1 (stereo unspecified),-2,-5,16*,-1,-6,-4
O=C(NC1CCN(Cc2ccccc2)CC1)c1cccc(S(=O)(=O)Nc2ccc(F)cc2)c1,2,-8,2,0,/,/
COc1cc(C(=O)N2CCCCC2c2cc(C(=O)NC(C)C)no2)cc(OC)c1C (stereo unspecified),4,0,13*,0,-2,0
COC(=O)[C@]12C[C@H](CC(=O)NCCCCc3ccccc3)C(=O)N(Cc3ccc4c(c3)OCO4)C1=C[C@H](COCc1ccccc1)O[C@@H]2C,0,/,2,1,/,/
N/C(=N\OC(=O)CCCc1ccccc1)c1ccccc1,-6,-4,-1,-1,/,/
Nc1cc(Cl)ccc1Oc1ccc2ccccc2c1,-5,-10,14*,2,-2,-5
C=CCC[C@@H](Cc1ccc(F)cc1)C(=O)OC[C@@H](NC(=O)[C@@H](CC=C)CC(=O)N[C@H](CO)Cc1ccccc1)C(C)(C)C,8,-2,11*,-2,-4,4
Cc1c(C(=O)N/N=C/c2cccs2)nnn1-c1nonc1N,2,0,12*,5,-1,5
O=C(O)c1ccc(-n2c(-c3cc(-c4ccco4)[nH]n3)n[nH]c2=S)cc1,9,1,31*,-1,23*,10
COC(=O)c1ccc(/C=C2\CCn3c2nc2cc(C(=O)O)ccc2c3=O)cc1,/,-2,/,/,/,/
CCc1sc(C(=O)Nc2ccccc2N2CCOCC2)cc1C,-6,-2,-3,1,/,/
CN(C)c1ccc2c3c(ccc(N(C)C)c13)COC2,-1,-1,-1,-1,/,/
CC(NC(C)c1ccccc1Cl)C(=O)Nc1cccc(S(=O)(=O)N2CCCCC2)c1 (stereo unspecified),-5,-1,9.8*,0,1,1
CC(=O)Nc1ccc2nc(SCC(=O)NCCOc3ccccc3)sc2c1,-1,-1,7,0,/,/
COc1ccc(OC)c(NC(=O)CC2SC(=Nc3ccc(F)cc3)N(CCC3=CCCCC3)C2=O)c1 (stereo unspecified),4,0,11*,0,1,-4
C(=C\c1ccccc1)/CN1CCN(C(c2cc3ccccc3o2)c2nnnn2Cc2ccccc2)CC1 (stereo unspecified),-4,-6,-2,2,/,/
O=S1(=O)c2ccc(N3CC[C@H](O)C3)cc2OCCCN1C1CC1,-4,/,-3,/,/,/
CCCCn1nnnc1SCC(=O)c1cc(Cl)ccc1OC,0,-2,-2,0,/,/
CC(OC(=O)CCCCCN=C1NS(=O)(=O)c2ccccc21)C(=O)Nc1cc(Cl)cc(Cl)c1 (stereo unspecified),6,-5,9.7*,0,1,0
CO[C@H]1CN(C)C(=O)c2cc(NC(=O)c3ccccc3)ccc2OC[C@H](C)NC[C@@H]1C,3,/,3,-1,/,/
O=C(C1CCCN1S(=O)(=O)c1ccccc1[N+](=O)[O-])N1CCN(c2ccccc2)CC1 (stereo unspecified),-3,/,1,/,/,/
CCCOc1ccc(F)cc1-c1cc(C(=O)NCc2cccc(C(F)(F)F)c2)[nH]n1,-1,-1,1,0,/,/
Cc1cccc(C)c1-n1nnnc1-c1nc2cc3ccccc3cc2[nH]c1=O,-22,-1,-16,1,/,/
SMILES,PLCb3 inh,MsrA act,PLC-gamma1 inh,MsrA inh,PLCg1 ctr,PLCbeta3 conf
CCC1CCCCN1C(=O)n1ncc(C(O)(c2ccccc2)c2ccccc2)n1 (stereo unspecified),-3,/,0,/,/,/
Cc1cnc(NC(=O)c2ccncc2)s1,-5,-6,11*,1,-5,-2
CNC(=O)C(=O)Nc1ccc(C)cc1C,0,-4,1,0,/,/
CC(C)C(OC(=O)c1cc2c(s1)CCCCC2)C(=O)NC(N)=O (stereo unspecified),3,-5,18*,0,-4,-3
COc1ccc(C)cc1S(=O)(=O)N(CC(=O)N1CCOCC1)c1cc(C)cc(C)c1,-2,3,10*,2,0,2
COc1ccc(Nc2nc(Nc3ccc(OC)cc3)nc(SC3=NCCS3)n2)cc1,1,-6,13*,3,4,4
CN1C(=O)[C@@]2(O[C@H]3[C@H]4C=C[C@@H]([C@H]5C(=O)N(Cc6ccccc6)C(=O)[C@@H]45)N3C3=C2C(=O)CC3)c2ccccc21,14*,/,3,0,-2,2
O=C(Nc1nnc(Cc2ccccc2)s1)c1ccccc1,-7,-2,-1,0,/,/
Cn1c(NCCCN2CCOCC2)nc2c1c(=O)n(Cc1ccc(Cl)cc1Cl)c(=O)n2C,3,-2,12*,-1,-13,-3
CCn1nc(C(=O)O)c(=O)c2cc3c(cc21)OCO3,0,-4,10*,2,-8,-4
CCCN(CC1CC1)C(=O)CSc1nnc(-c2ccncc2)n1-c1ccc(OC)cc1,1,/,2,/,/,/
CCC(O)(c1ccc(NC(=O)OC(C)(C)C)cc1)c1cc(OC)cc(OC)c1 (stereo unspecified),1,/,1,/,/,/
CC1CCCCC1NC(=O)c1cccc(NC2=NC3CS(=O)(=O)CC3S2)c1 (stereo unspecified),6,-1,10.0*,0,-3,-2
C[C@H]1CNC(=O)C(=O)N1C[C@H](Cc1ccc(O)cc1)NC(=O)CC12CC3CC(CC(C3)C1)C2,12*,-12,5,-1,-6,2
CCCCc1c(-c2ccccc2OC)ncn1Cc1ccc([N+](=O)[O-])cc1,0,/,-5,0,/,/
CCc1nc2c(OCCC3CCCCC3)cccn2c1N(C)C(=O)c1ccc(C)cc1,3,2,10*,0,4,3
CN(C)/C=C/C(=O)c1ccc(Cl)c([N+](=O)[O-])c1,-2,-4,-2,4,/,/
CCCNC(=O)c1ccc2c(c1)nc(C)n2-c1cccc(C)c1,4,-2,13*,1,4,-1
Cc1nn(-c2ccccc2)c(Cl)c1C(=O)NCCCCNC(=O)c1c(C)nn(-c2ccccc2)c1Cl,14*,-6,12*,1,6,-19
CCN(C(=O)CSc1nc2c(cnn2-c2ccccc2)c(=O)[nH]1)C1CCS(=O)(=O)C1 (stereo unspecified),6,-3,9.7*,-1,4,4
CN(C)S(=O)(=O)c1ccc(C(=O)Nc2nnc(Cc3ccccc3)s2)cc1,11*,-11,9,1,-4,-13
CNc1c(NS(=O)(=O)c2ccc(OC)c(Cl)c2)c(=O)oc2ccccc12,-1,-3,11*,1,-9,-5
COc1ccc(C(=O)Nc2ccc(S(=O)(=O)Nc3ncccn3)cc2)cc1OC,14*,-1,4,1,-9,-5
COc1ccc(N2C(=O)C3C(C2=O)C3(c2ccccc2)c2ccccc2)cc1 (stereo unspecified),-1,-1,12*,1,-3,-5
